What is called Inhibition is the share of the control response that was lost under treatment.

Drawing on ChEMBL document CHEMBL1157539, “Thousands of chemical starting points for antimalarial lead identification” (Nature, 2010), this text covers Inhibition for 11 compounds.

SMILES strings stand for the structures.

Assay type in all cases: functional
The test system of assay [1] is Plasmodium falciparum. Briefly: GSK_TCMDC: Inhibition of Plasmodium falciparum 3D7 in whole red blood cells, using parasite LDH activity as an index of growth. Test compounds present at 2uM.
The subject of assay [2] is Plasmodium falciparum. Briefly: GSK_TCMDC: Inhibition of Plasmodium falciparum Dd2 in whole red blood cells, using parasite LDH activity as an index of growth. Test compounds present at 2uM.
The next assay relates to HepG2. Briefly: GSK_TCMDC: Percent inhibition of human HepG2 cell line. Test compounds present at 10uM.

On to `c1ccc(Oc2ccc(Nc3ccnc4cc(-c5ccc(CNCCN6CCOCC6)o5)ccc34)cc2)nc1`, for which the Inhibition in the assay with Plasmodium falciparum [1] is reported as 100%; in the assay with Plasmodium falciparum [2] it was 100%; with HepG2, 0%.
Regarding `CCOC(=O)C(C#N)NC(=O)C=Cc1ccccc1` (stereo not drawn), the Inhibition was 96% with Plasmodium falciparum [1], 9% in the assay on Plasmodium falciparum [2] and 0% in the assay with HepG2.
The like results for `O=C(C=Cc1ccc(Cl)c(Cl)c1)NCCCCCN1CCC(CCCNS(=O)(=O)c2ccc(Br)cc2)CC1` were, in that order, 93%, 25% and 74%.
On the same counts, the results for `N#Cc1ccc(/C=C/C(=O)NCCCCCN2CCCN(C(=O)Nc3ccc(Cl)c(C(F)(F)F)c3)CC2)cc1` are 98%, 13% and 28%.
The like results for `Cc1nc(-c2ccncc2)sc1C(=O)Nc1ccc(Cl)cc1C(=O)Nc1ccc(Cl)cc1` were, in that order, 98%, 47% and 2%.
For `Cc1ccccc1C1CCN(C2CCC(NC(=O)/C=C/c3cc(F)cc(F)c3)CC2)CC1` (stereo not drawn), the Inhibition in the assay on Plasmodium falciparum [1] came out at 99%; with Plasmodium falciparum [2], 33%; in the assay with HepG2, 53%.
The like results for `COc1cc(NC(=O)C(c2ccc(Cl)cc2)C(C)C)cc(OC)c1` (stereo not drawn) were, in that order, 99%, 98% and 5%.
Turning to `O=[N+]([O-])c1nc(Br)n(Cc2ccc(Cl)cc2)n1`, the Inhibition was 96% in the assay with Plasmodium falciparum [1], 95% with Plasmodium falciparum [2] and 0% in the assay on HepG2.
On to `Cc1[nH]c(C)c(-c2ccc(-c3ccc(Cl)cc3)nc2)c(=O)c1Cl`, for which the Inhibition with Plasmodium falciparum [1] is listed as 95%; in the assay on Plasmodium falciparum [2], 96%; in the assay on HepG2, 8%.
The like results for `COc1c(O)cc2oc(-c3ccc(O)cc3)cc(=O)c2c1O` [HISPIDULIN] were, in that order, 96%, 0% and 6%.
The like results for `O=C(NCc1ccc(Cl)c(Cl)c1)[C@H]1CNCCN1C(=O)c1ccccc1.O=C(O)C(F)(F)F` were, in that order, 97%, 4% and 0%.
